Bioassay records (PubChem BioAssay)
Giardia killer: Small Molecules that selectively kill Giardia lamblia: qHTS | 0.15% of 340,000 active | activity change, % at 7.66 µM, hits read low | Giardia lamblia trophozoite viability; in the data active = activity change below about -80%; inconclusive = between about -30% and that limit;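 also: parasites exposed to compound for two days anaerobically before the ATP read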
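Viability, read as ATP luminescence: trophozoites at 100 cells/well, compound added, 48 hrs anaerobic at 37 deg C, then 15-30 min room-temperature development before reading.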
FBPA coupling cs: qHTS Assay for Inhibitors of Fructose-1,6-bisphosphate Aldolase from Giardia Lamblia: Coupling assay counterscreen | coupling enzyme system counterscreen, AmpLite Red fluorescence | activity change, negative = inhibition, % at 58.2 µM, hits read low | 0.67% of 290,000 active; in the data active = activity change below about -30%
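Counterscreen lacking aldolase: glyceraldehyde-3-phosphate coupling-enzyme reagent preincubated 10 min at RT with compound (at 57.5 uM final), then substrate/coupling system with AmpLite Red added; fluorescence read at 525/598 nm after 20 min RT.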
RXFP1 ag: qHTS Assay for Agonists of the Relaxin Receptor RXFP1; 0.3% of 370,000 active; HEK293T-RXFP1 cAMP TR-FRET, 30 min; response scale: percent of porcine relaxin response, buffer zero; Potency, µM (top dose mostly 57.5 µM), hits mostly activators; active = well fitted activation curve with a large enough effect; inconclusive = small, poorly fitted or top-dose-only effect; also: nearly all actives have a fitted effect of over 60% in size
Target sequence (Q9HBX9 whole entry, looked up): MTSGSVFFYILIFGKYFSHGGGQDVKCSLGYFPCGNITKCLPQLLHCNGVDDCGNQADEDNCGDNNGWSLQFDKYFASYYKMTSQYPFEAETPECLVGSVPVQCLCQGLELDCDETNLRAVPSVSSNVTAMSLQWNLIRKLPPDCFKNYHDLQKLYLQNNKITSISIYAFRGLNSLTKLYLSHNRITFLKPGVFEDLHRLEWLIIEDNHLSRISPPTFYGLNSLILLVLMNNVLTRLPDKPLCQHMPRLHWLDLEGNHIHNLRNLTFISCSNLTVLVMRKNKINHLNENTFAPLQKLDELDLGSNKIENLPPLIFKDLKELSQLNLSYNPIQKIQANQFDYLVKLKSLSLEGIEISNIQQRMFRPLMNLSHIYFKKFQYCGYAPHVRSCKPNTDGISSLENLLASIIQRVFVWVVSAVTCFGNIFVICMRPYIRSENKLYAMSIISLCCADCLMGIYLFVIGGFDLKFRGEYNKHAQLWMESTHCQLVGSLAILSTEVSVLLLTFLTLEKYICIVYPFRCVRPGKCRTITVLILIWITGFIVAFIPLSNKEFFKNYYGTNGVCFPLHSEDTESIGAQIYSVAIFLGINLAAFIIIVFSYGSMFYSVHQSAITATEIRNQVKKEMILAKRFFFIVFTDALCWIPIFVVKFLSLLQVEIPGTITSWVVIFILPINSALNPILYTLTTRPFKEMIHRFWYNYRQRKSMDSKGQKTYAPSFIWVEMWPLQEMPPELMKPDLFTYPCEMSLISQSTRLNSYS
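HEK293 cells stably expressing RXFP1, treated 30 min at 37C with compounds plus PDE4 inhibitor Ro 20174; cAMP measured by HTRF TR-FRET. Normalized to buffer and 29 nM porcine relaxin; EC50 by Hill fit.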
gsp ag: qHTS for Agonist of gsp, the Etiologic Mutation Responsible for Fibrous Dysplasia/McCune-Albright Syndrome: qHTS | gsp mutant cells, cAMP HTRF, 30 min | 0.13% of 340,000 active | Potency, µM (titrated, usually from 76.9 µM), usual class: activators; active = well fitted activation curve with a large enough effect; inconclusive = small, poorly fitted or top-dose-only effect, or another doubt; inactive = no such curve, though single readings can be large or run the other way; cell line not stated here;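 also: phosphodiesterase inhibitor Ro 20-1724 added with compounds to block cAMP breakdown; nearly all actives have a fitted effect of over 60% in size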
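Cells stably selected in G418 were plated at 2000/well, grown 16-24 hr, then given compounds in DMSO with the PDE inhibitor […] (300 uM solution added) for 30 min at 37C; cAMP was read by HTRF.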
RXFP1 antagonist: qHTS Assay for Antagonists of the Relaxin Receptor RXFP1 | Relaxin receptor 1 (Homo sapiens), Q9HBX9 | HEK293-RXFP1, relaxin-stimulated cAMP HTRF, 30 min; stronger effect = lower value | activity change, negative = inhibition, % at 57.5 µM | 0.59% of 350,000 active | AID 1259400, 2018;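 active = activity change of -60% or lower, but not beyond a set lower limit; inconclusive = change between -60% and -40%, or beyond the set limit; inactive = change above -40%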
gsp antag: qHTS for Antagonists of gsp, the Etiologic Mutation Responsible for Fibrous Dysplasia/McCune-Albright Syndrome: qHTS; gsp-mutant cells, cAMP HTRF, 30 min; Potency, µM (series often up to 76.9 µM), actives largely listed as inhibitors; 0.4% of 340,000 active; AID 624288, 2012; calls by dose curve; cell line not stated here;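 also: intracellular cAMP measured with PDE inhibitor Ro 20-1724 present during compound exposure; nearly all actives have a fitted effect of over 65% in size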
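Cells, 2000/well, grown 16–24 h in DMEM 10% FBS with 0.5 mg/ml G418, then compounds plus […] (300 uM addition stock), 30 min at 37C. cAMP read by HTRF (cAMP-d2 and anti-cAMP antibody-K in lysis buffer) after 30 min RT.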
Numbers stand for hits; [ ] = remark or other dose. An excerpt weighted towards active compounds, which were near 1.6% of everything screened.

Screening CN(C)CCNc1nc2sc3c(c2c(=O)n1-c1ccccc1)CCCCC3 returned Giardia killer inactive, FBPA coupling cs inactive, RXFP1 ag inactive, gsp ag inactive[15.4 µM], RXFP1 antagonist inactive and gsp antag inactive.
`CC1(C)CCC[C@@](C)([C@H]2CC[C@]3(C)[C@@H]2[C@H](O)CC2[C@@]4(C)CC[C@H](O)C(C)(C)[C@@H]4[C@@H](O)C[C@]23C)O1` (stereo not given in full) gave FBPA coupling cs inactive.
Screening Cc1nc(CNS(=O)(=O)c2cccc(F)c2)cs1 returned Giardia killer inactive, FBPA coupling cs inactive, RXFP1 ag inactive, gsp ag inactive, RXFP1 antagonist inactive and gsp antag inactive.
For CCc1ccc(-c2cc(C(=O)Nn3cnnc3)c3ccccc3n2)cc1 the results were Giardia killer -100, FBPA coupling cs inactive, RXFP1 ag inactive, gsp ag inactive, RXFP1 antagonist inactive and gsp antag inactive.
Screening CCCN1C(=O)/C(=C/c2cc(C)n(C)c2C)SC1=Nc1ccc(OC)cc1 returned Giardia killer inactive, FBPA coupling cs inactive, RXFP1 ag inactive, gsp ag inactive, RXFP1 antagonist inactive and gsp antag inactive.
Cc1ccc2[nH]c3c(N4CCN(Cc5ccccc5)CC4)ncnc3c2c1 was read as Giardia killer inactive, FBPA coupling cs inactive, RXFP1 ag inactive, gsp ag inactive, RXFP1 antagonist inconclusive and gsp antag 16µM.
CC(NC(=O)CN(C)Cc1cccc(Cl)c1)c1ccccc1 (stereo not given) was read as Giardia killer inactive, FBPA coupling cs inactive, RXFP1 ag inactive, gsp ag inactive[15.4 µM], RXFP1 antagonist inactive and gsp antag 11.2µM.
For CCOC(=O)c1ccc(N2CCOCC2)c(NC(=O)c2c(-c3ccccc3)noc2C)c1 the results were Giardia killer inactive, FBPA coupling cs inactive, RXFP1 ag inactive, gsp ag inactive, RXFP1 antagonist inactive and gsp antag inactive.
COc1ccc(C2Nc3ccccc3C(=O)N2Cc2ccccc2)cc1COc1ccc([N+](=O)[O-])c(C)c1 (stereo not given) was read as Giardia killer inactive.
Screening Cc1cc(C)c(OCC(=O)N(Cc2cccc(F)c2)Cc2ccco2)c(C)c1 returned RXFP1 ag inactive and RXFP1 antagonist -101.5.
Screening NC(=O)c1ccc(-c2ccc(Br)cc2)o1 returned Giardia killer inactive, FBPA coupling cs inactive, RXFP1 ag inactive, gsp ag inconclusive, RXFP1 antagonist inactive and gsp antag inactive.
CN1CC=C2C(C#N)=C(N)C(C#N)(C#N)C(c3ccsc3)C2C1 (stereo not given) was read as Giardia killer inactive, FBPA coupling cs inactive, RXFP1 ag inactive, gsp ag inactive, RXFP1 antagonist inactive and gsp antag inactive.
`Cn1c(=O)c2c(nc(Cc3ccc(N)cc3)n2C)n(C)c1=O` gave Giardia killer inactive, FBPA coupling cs inactive, RXFP1 ag 16µM, gsp ag inconclusive, RXFP1 antagonist inactive and gsp antag inactive.
`CCCN(CCC)c1nc(N)nc(C#N)n1` gave Giardia killer inactive.
Screening COc1ccc(/C=N/Nc2cc(N(C)C)nc(N(C)C)n2)cc1 returned Giardia killer inactive, FBPA coupling cs -42, RXFP1 ag inactive, gsp ag inconclusive, RXFP1 antagonist inactive and gsp antag inactive.
For [O-]/C(=C(\C(=S)Nc1cccc2ccccc12)[n+]1ccccc1)c1ccc(Cl)s1 the results were Giardia killer inactive, FBPA coupling cs -39, RXFP1 ag inactive, gsp ag inactive, RXFP1 antagonist inactive and gsp antag inactive.
For C(=N\Nc1nc(-c2ccccc2)cs1)/c1ccco1 the results were Giardia killer inactive, FBPA coupling cs inactive, RXFP1 ag inactive, gsp ag inactive, RXFP1 antagonist inactive and gsp antag inactive.
For COC(=O)CCCC(=O)OC the results were Giardia killer inactive and gsp antag inactive.
COc1ccc(C(=O)c2sc3nc(C)cc(-c4cccs4)c3c2N)cc1 was read as Giardia killer inactive, FBPA coupling cs inactive, RXFP1 ag inactive, gsp ag 10µM, RXFP1 antagonist inactive and gsp antag inactive.
CSCC[C@H](NC(=O)OC(C)(C)C)C(=O)NCC1CCC(C(=O)O)CC1 (stereo not given in full) was read as Giardia killer inactive, FBPA coupling cs inactive, RXFP1 ag inactive, gsp ag inconclusive, RXFP1 antagonist inactive and gsp antag inactive.
`Cc1ccc(-n2c(N)c(C(=O)N3CCN(C)CC3)sc2=S)cc1` gave Giardia killer inactive, FBPA coupling cs -34, RXFP1 ag inactive, gsp ag inactive, RXFP1 antagonist inactive and gsp antag inactive.
CN1c2ccccc2C(C)(C)C12C=Nc1c(cc(N3CCOCC3)c3ccccc13)O2 (stereo not given) was read as Giardia killer inactive, FBPA coupling cs -65.9, RXFP1 ag inactive, gsp ag inactive[15.4 µM], RXFP1 antagonist inactive and gsp antag inactive.
For CCCOc1ccc(C(=O)N(Cc2ccc(Cl)cc2)Cc2ccco2)cc1 the results were RXFP1 ag inactive and RXFP1 antagonist inactive.
COc1ccc(NC(=O)c2cnn(-c3ccccc3)c2C)cc1OC was read as Giardia killer inactive, FBPA coupling cs inactive, RXFP1 ag inactive, gsp ag inactive[15.4 µM], RXFP1 antagonist inactive and gsp antag inactive.
`CCOc1ccc(C(C(=O)NCC2CCCO2)N(C(=O)c2snc(C(N)=O)c2N)c2cccc(F)c2)cc1` (stereo not given) gave Giardia killer inactive, FBPA coupling cs inactive, RXFP1 ag inactive, gsp ag inactive, RXFP1 antagonist -90.5 and gsp antag inconclusive.
CCOC(=O)c1ccc(-c2ccc3oc(-c4ccsc4)cc(=O)c3c2)cc1F was read as Giardia killer inactive and gsp antag 7.08µM.
`COC(=O)c1nn(-c2ccc(OC)cc2)c(=O)cc1Sc1ccc(C)cc1` gave Giardia killer inactive, FBPA coupling cs inactive, RXFP1 ag inactive, gsp ag inactive, RXFP1 antagonist inactive and gsp antag inactive.
For Cc1ccc(/C=C/C(=O)c2ccccc2O)cc1 the results were Giardia killer inactive, FBPA coupling cs inactive, RXFP1 ag inactive, gsp ag inactive[15.4 µM], RXFP1 antagonist inactive and gsp antag inactive.
O=C1/C(=N\S(=O)(=O)c2cccs2)C([n+]2cccc(Cc3ccccc3)c2)=C([O-])c2ccccc21 was read as Giardia killer inactive, FBPA coupling cs -38.2, RXFP1 ag inactive, gsp ag inactive[15.4 µM], RXFP1 antagonist inactive and gsp antag inactive.
`Cc1ccc(CN(C)CC(=O)NC(C)c2ccccc2)cc1` (stereo not given) gave Giardia killer inactive, FBPA coupling cs inactive, RXFP1 ag inactive, gsp ag inconclusive, RXFP1 antagonist inactive and gsp antag inactive.
For COC(=O)C1=C(C(=O)OC)[C@@H]2N(Cc3ccccc3)c3ccccc3[C@@]23C[C@@H](C(=O)OC)N(S(=O)(=O)c2ccc4c(c2)OCCN4C)C3=N1 the results were FBPA coupling cs inactive.
